# In the library only some 19% were active in any assay of this set; here they are far more common.
# IL1B secr inh = blocks inflammasome-driven IL-1 beta release; THP-1 LPS/ATP IL-1B secretion, AlphaLISA, 16 h; stronger effect = lower value; activity change, % at 57.5 µM; 4.7% of 360,000 active; AID 743279; in the data active = activity change below about -50%; inconclusive = mostly about -30% to -49%
#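 Secreted IL-1B measured by AlphaLISA bead assay after 16 h compound exposure of THP-1 cells; compounds (final up to 57.5 uM) added 1 h before LPS (250 ng/mL) and ATP (1.25 mM) stimulation; lower signal means less secretion.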
# DT40 TDP1 no CPT = qHTS for Inhibitors of human tyrosyl-DNA phosphodiesterase 1 (TDP1): qHTS in cells in absence of CPT | DT40 Tdp1-/- hTDP1 cells, no CPT, ATP luminescence, 48 h | Potency, µM (series often up to 46.2 µM), for inactives: at the highest dose activity change, negative = growth inhibition, usual class: inhibitors | 15% of 420,000 active; also: potency is read from the fitted curve at half-maximal effect; nearly all actives have a fitted effect of over 55% in size
#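 Chicken DT40 Tdp1-/- cells complemented with human TDP1, screened without camptothecin (DMSO vehicle only), 400 cells/well. Compounds pin-transferred, cells incubated at 37 °C for at least 48 hr. Growth read as ATP-dependent luminescence (CellTiter-Glo, 30 min at RT).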
# ELG1 DNA repair = blocks ELG1-dependent DNA repair in HEK293T cells; HEK293T ELG1-luciferase reporter, luminescence, 16 h; DNA damage induced by 5-fluorouridine; 2.3% of 330,000 active; Potency, µM (titrated, usually from 46.1 µM), for the others: at the top dose activity change, negative = inhibition, most hits filed as inhibitors; also: potency is read from the fitted curve at half-maximal effect; nearly all actives have a fitted effect of over 55% in size
#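 In this reporter screen, reduction of luminescence relative to DMSO vehicle indicated activity. Compounds and 5-fluorouridine were added together to 2,000 cells per well, incubated for 16 hr at 37 °C, then developed with ONE-Glo.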
# HT1080-NT tox = kills 2HG-producing HT-1080-NT fibrosarcoma cells. HT-1080-NT fibrosarcoma viability, CellTiter-Glo ATP luminescence, 48 h. Potency, µM (top dose mostly 46.1 µM), inactives show at the top dose activity, negative = less viability, usual class: cytotoxic. 1.6% of 360,000 active. AID 686970;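 also: NT is the 2HG producing partner of a matched IDH1 knockdown line; potency is read from the fitted curve at half-maximal effect; 0% = DMSO-treated cells and -100% = media-only wells without cells; nearly all actives have a fitted effect of over 55% in size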
#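 A 48-hour cytotoxicity screen used HT-1080-NT cells plated 2 hours before compound delivery. ATP-based CellTiter-Glo luminescence measured viability, normalized to DMSO and no-cell controls.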
# TDP1 cell CPT = growth inhibition of DT40 Tdp1-/-;hTDP1 cells with camptothecin (screen for TDP1 inhibitors); Potency, µM (series often up to 46.2 µM), without a hit: at the highest dose activity change, negative = growth inhibition, actives largely listed as inhibitors; 12% of 420,000 active; AID 686979; chicken DT40 Tdp1-/-;hTDP1 cells + 20 nM CPT, ATP luminescence, 48 h; also: potency is read from the fitted curve at half-maximal effect; nearly all actives have a fitted effect of over 55% in size
#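 Cell growth measured by CellTiter-Glo luminescence after a minimum 48 h, 37 C compound exposure with 20 nM CPT in Tdp1-knockout DT40 cells stably expressing hTDP1, seeded 400/well; qHTS titration format.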
# HT1080 IDH1KD tx = HT-1080 IDH1 knockdown cell toxicity (counter line); Potency, µM (doses to about 46.1 µM), for inactives: at the top dose activity, negative = toxicity, actives largely listed as cytotoxic; AID 686971; HT-1080 IDH1 knockdown viability, ATP luminescence, 48 h; 2% of 360,000 active;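 also: potency is read from the fitted curve at half-maximal effect; 0% = DMSO wells and -100% = cell-free medium wells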
#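 HT-1080-IDH1KD cells (IDH1 knocked down), 750/well in RPMI with 5% FBS, treated with compound 48 h at 37 degrees C. Viability by CellTiter-Glo luminescence, normalised to DMSO and no-cell wells; concentration-response curves classed.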
# * marks the source's active call; other numbers are inactive results; ? = inconclusive; . = not tested or not shown; [ ] = another dose, or the depositor's remark. Unless noted, calls follow the shape of the dose curve; as a rule, active = well fitted curve in the direction sought with a large enough effect; inconclusive = small, poorly fitted or top-dose-only effect, or another doubt; inactive = no such curve, though single readings can be large; an effect the other way counts as inactive or inconclusive. Unless noted, % is scaled to controls: 0 for no effect and ±100 for the full control effect.
SMILES,IL1B secr inh,DT40 TDP1 no CPT,ELG1 DNA repair,HT1080-NT tox,TDP1 cell CPT,HT1080 IDH1KD tx
CCOc1cccc(C(=O)Nc2ccc3ccccc3c2)c1,-17,-24%,?,-14%,25%,-24%
COc1ccc(NC(=O)c2sc3nc(C)nc(N4CCN(c5ccccn5)CC4)c3c2C)cc1Cl,.,21µM*,3.3µM*,-10%,?,2%
COc1ccc(CN2[C@@H](CC(C)=O)c3cc(C(F)(F)F)ccc3S2(=O)=O)cc1,17,21µM*,.,8%,16µM*,0%
COc1cccc(OC)c1OCCCN1CCC(Cc2ccccc2)CC1,-65*,?,-13%,-24%,?,?
CCN(CC)S(=O)(=O)c1ccc(C)c(C(=O)Oc2cccc(-c3cnc4ccccc4n3)c2)c1,3,21µM*,?,12%,?,8%
CNC(=O)CCc1ccc(OC)cc1,11,-6%,?,2%,3%,15%
Cc1oc(-c2cccc3ccccc23)nc1CN1CCN(c2ncnc3ccccc23)CC1,0,12µM*,15µM*,?,16µM*,?
COc1ccc(NC(=O)c2ccc(C(=O)c3ccccc3)o2)cc1,-21,2.1µM*,17%,-6%,?,-8%
COc1ccc(C2=NN(S(C)(=O)=O)C(c3ccc4nccnc4c3)C2)cc1 (centres undefined),5,-21%,?,0%,?,-5%
CC1CCN(C(=O)c2ccccc2NC(=O)c2cccc(S(=O)(=O)N(C)C)c2)CC1,6,2%,-2%,8%,16%,7%
O=S(=O)(c1ccc(Cl)cc1)N1CCN(C(=S)Nc2ccccc2F)CC1,1,-12%,?,-3%,-7%,-8%
O=C(NCC(c1ccco1)N1CCc2ccccc2C1)c1ccc(Cl)c([N+](=O)[O-])c1 (centres undefined),-83*,?,-16%,-2%,?,1%
CCc1ccc(C2=NN(C(C)=O)C(c3ccco3)C2)cc1 (centres undefined),-5,16µM*,?,-3%,?,-3%
COc1ccccc1C(=O)NCc1ccco1,-23,1%,2%,-1%,1%,5%
CNC(=O)c1c(NC(=O)Cc2coc3ccc(OC)cc23)sc2c1CCCC2,.,21µM*,.,.,16µM*,.
CCN1C(=O)/C(=C/C=C2/CCCN2C)OC1=S,2,5.2µM*,?,7%,?,8%
Cc1onc(-c2ccccc2)c1C(=O)Nc1ncc([N+](=O)[O-])s1,-67*,21µM*,3.7µM*,?,23µM*,?
COc1ccc(N(CC(=O)Nc2cc(Cl)ccc2OC)S(=O)(=O)c2c(C)noc2C)cc1,0,4.1µM*,-16%,?,3.3µM*,12µM*
Cc1ccc(-c2nn(-c3ccccc3)cc2C(=O)Nc2cccc(S(=O)(=O)NC3=NCCC3)c2)cc1,0,0.21µM*,.,0%,3%,0%
COc1cc(C#Cc2c(-c3cncn3C)n(C)c3ccc(-c4ccc(OC)nc4)cc23)cc(OC)c1,-11,?,7.3µM*,-22%,16µM*,-7%
CC[C@H](C)/C=C(C)/C=C/C(=O)Cc1cc(O)c(C)c(O)c1C=O,-10,?,-19%,-7%,?,-12%
CCCCOc1ccc(C(=O)NNC(=O)c2cnccn2)cc1OC,-73*,21µM*,?,?,8.2µM*,?
COc1ccc(C(=O)N2CCC3(CCN(C(=O)Nc4cccc(C#N)c4)CC3)CC2)cc1,.,?,.,.,5%,.
Cc1cccc(NC(=O)C2CCCC2)c1,4,2%,38%,19%,0%,4%
COc1ccc(-c2cc(C(=O)N3CCCC(C(F)(F)F)C3)c3ccccc3n2)cc1OC (centres undefined),?,21µM*,?,-17%,?,-1%
SMILES,IL1B secr inh,DT40 TDP1 no CPT,ELG1 DNA repair,HT1080-NT tox,TDP1 cell CPT,HT1080 IDH1KD tx
COc1ccc(NC(=O)C[C@H]2C(=O)N(c3ccc(OC)cc3)C[C@@H]2CSC)cc1,2,?,.,-3%,-23%,9%
Cc1ccc(S(=O)(=O)N2CCC(=O)N(C(COCc3ccc(Cl)cc3Cl)Cc3ccccc3)CC2)cc1 (centres undefined),-3,?,3%,7%,?,7%
COCCCNC(=O)c1ccc(-n2c(-c3ccccc3)cc3c2CCCC3)cc1,.,21µM*,.,.,?,.
Cc1c(C(=O)Nc2ccc(-c3nc4cc(Cl)ccc4o3)cc2)oc2ccccc12,.,-11%,.,.,15%,.
CC(/C=N/n1c(-c2cccnc2)n[nH]c1=S)=C\c1ccccc1,0,?,?,0%,?,0%
CCN1CCN(CC(=O)N2N=C(c3cccs3)CC2c2ccc(C)cc2)C(=O)C1=O (centres undefined),-7,-26%,12%,0%,0%,4%
O=C(NCC1(c2ccccc2)CCCC1)c1ccccc1,15,12µM*,0%,3%,15µM*,5%
O=C(Nc1ccc(Br)cc1F)c1cc2nc(-c3ccco3)cc(C(F)(F)Cl)n2n1,.,-10%,.,.,-13%,.
CC(C)NCCCOc1ccc(Cl)cc1Br,-13,?,?,?,18µM*,?
O=C(CCn1nnc2ccccc21)N/N=C\Cc1ccccc1,-10,-16%,-3%,15%,6%,-1%
Cc1ccc(C(=O)N(c2ccccc2)C2CC(C)N(C(=O)c3ccco3)c3ccccc32)cc1 (centres undefined),-23,4.6µM*,?,?,7.3µM*,?
C[C@]12C(=O)N(c3ccccc3)C(=O)N1[C@@H]1c3ccccc3OC[C@@H]1[C@H]2c1ccccc1,-4,16µM*,-7%,24%,15µM*,-7%
CC(C)(C)CC(=O)Nc1ccc(Nc2ccccc2)cc1,-62*,-28%,?,-6%,-26%,-15%

# Screens from PubChem.
